These results are taken from PubChem BioAssay (NCATS).

Records with an inconclusive call do not appear. Active and inactive are the calls of the source. Calls follow the shape of the dose curve; as a rule, active = well fitted curve in either direction with a large enough effect (not every such curve was filed as active); inconclusive = small, poorly fitted or top-dose-only effect, or another doubt; inactive = flat fitted curve, though single readings scatter.

This assay is described as follows: Stat Signaling Pathway (AID 446). The conditions noted are these: ME-180 (cervical carcinoma) SIE beta-lactamase reporter, IL-6 stimulated, 5 h; series mostly up to 17.2 µM. On the procedure: NCGC Assay Overview: The IL-6/STAT signaling pathway was assayed in ME-180 cervical carcinoma cells by a beta-lactamase reporter gene controlled by a STAT Inducible Element (SIE). This reporter is induced by IL-6 at 40 pM AC50 and inhibited by the pan JAK inhibitor, 2-(1,1-Dimethylethyl)-9-fluoro-3,6-dihydro-7H-benz[h]-imidaz[4,5-f]isoquinolin-7-one, at approximately 10 nM AC50. Plated cells were incubated overnight and on the following day, stimulated with 40 pM IL-6 for 5 hrs. The assay was screened at the AC50 of IL-6 activation to identify both inhibitors and activators of IL-6/STAT signaling.
NCGC Assay Protocol Summary: Cells were trypsinized, washed in assay medium (AM, OPTI MEM with 0.5% fetal bovine serum, 0.1 mM nonessential amino acids, 1 mM sodium pyruvate, 10mM HEPES pH 7.3, 100U/ml penicillin, and 100 ug/ml streptomycin) and suspended at 6 x 10e5/ml in AM. Approximately […] cells in 5 uL/well was dispensed into 1536 well plates and the cells were incubated overnight at 37 C. 23 nL of compound were delivered by a pin tool and 1 uL of IL-6 (40 pM final concentration in AM) was added. After centrifugation at 1000 rpm for less than a minute, plates were incubated at 37C for 5 hrs. One uL of detector mix (LiveBLAzerTM, Invitrogen) was added, the plates incubated at room temperature for 2.5 hrs, and fluorescence intensity at 460 and 530 nm emission was measured at 405 nm excitation by an Envision (Perkin Elmer) or Safire II (Tecan). Data were normalized by GeneData to the controls for AC90 stimulation (300 pM IL-6) and to AC90 inhibition (125 nM Jak inhibitor, 40 pM IL-6 in AM).
Take `C[C@@H](Cc1cccc(C(F)(F)F)c1)NCCOC(=O)c1ccccc1`: the compound was classed as inactive.

Consider `COc1ccc(CNc2ncncc2-c2ccccc2CN(C)C)c(OC)c1`, for which the outcome was inactive. The entry for `O[C@H](c1cc(C(F)(F)F)nc2c(C(F)(F)F)cccc12)[C@H]1CCCCN1` is “inactive”; for `O=C(c1cc(C(F)(F)F)cc(C(F)(F)F)c1)N1CCC[C@@]2(CCN(c3ccccn3)C2)C1` it is “inactive”; for `Cc1ccc(S(=O)(=O)NC(=O)NN2C[C@H]3CCC[C@@H]3C2)cc1` it is “inactive”. The entry for `C=N[C@H](C(=O)N[C@@H]1C(=O)N2[C@@H]1SC(C)(C)[C@@H]2C(=O)O)c1ccccc1` is “inactive”; for `CC(C)(C)NC(=O)[C@@H]1CC[C@@H]2[C@@H]3CC[C@@H]4NC(=O)C=C[C@@]4(C)[C@H]3CC[C@]21C` it is “inactive”.

`CN[C@H]1[C@@H](O)[C@@H](NC)[C@@H]2O[C@@]3(O)C(=O)C[C@@H](C)O[C@H]3O[C@H]2[C@H]1O`: the outcome was inactive. Under `O=C(O)[C@@H]1CCCNC1` stands “inactive”; under `COc1ccc2nccc(C(=O)O)c2c1`, “inactive”.

With `NC[C@@H]1O[C@H](O[C@H]2[C@H](O)[C@H](O[C@@H]3O[C@H](CO)[C@@H](O)[C@H](N)[C@@H]3O)[C@@H](N)C[C@H]2N)[C@@H](O)[C@H](O)[C@@H]1O`, the compound was classed as inactive.

Consider `C[C@H](N)CCCC(C)(C)O`, for which the call was inactive. The entry for `O=C(O)[C@@H]1[C@@H]2C[C@H]3c4[nH]c5ccccc5c4CCN3C[C@@H]2CC[C@@H]1O` is “inactive”. The entry for `CN=C(NC#N)NCCSC[C@H]1N=CN=C1C` is “inactive”; for `C[C@H](N[C@@H](C)COc1ccccc1)[C@H](O)c1ccc(O)cc1` it is “inactive”; for `COC(=O)Nc1nc2ccc(SC(C)C)cc2[nH]1` it is “inactive”. Under `C[C@@H]1C(=O)O[C@@H]2C[C@]34[C@H]5C[C@@H](C(C)(C)C)[C@@]36[C@@H](OC(=O)[C@@H]6O)O[C@@]4(C(=O)O5)[C@@]12O` stands “inactive”; under `CCC(=O)OCC(=O)[C@@]1(OC(=O)CC)[C@H](C)C[C@@H]2[C@H]3CCC4=CC(=O)C=C[C@]4(C)[C@]3(Cl)[C@@H](O)C[C@@]21C`, “inactive”.

As to `CC(C)(CO)[C@H](O)C(=O)NCCC(=O)O`, the outcome was inactive. Regarding `C[C@@H](CNC1CCCCC1)OC(=O)c1ccccc1`, the compound was classed as inactive. Regarding `Cc1noc(C)c1-c1nc(Nc2ccncc2)c2ccccc2n1`, the call was inactive. Under `CCCC(=O)Nc1ccc(OC[C@@H](O)CNC(C)C)c(C(C)=O)c1` stands “inactive”; under `CC(C)(C)NC(=O)[C@@H]1C[C@H]2CCCC[C@@H]2CN1C[C@H](O)[C@H](Cc1ccccc1)NC(=O)[C@@H](CC(N)=O)NC(=O)c1ccc2ccccc2n1`, “inactive”; under `NC[C@@H]1O[C@H](O[C@@H]2[C@H](O[C@@H]3O[C@H](CO)[C@@H](COC[C@H]4O[C@@H](CN)[C@@H](O)[C@@H](O)[C@@H]4N)[C@@H]3O)[C@@H](O)[C@@H](N)C[C@H]2N)[C@@H](N)[C@H](O)[C@@H]1O`, “inactive”. The entry for `C#C[C@@]1(OC(C)=O)CC[C@@H]2[C@@H]3CCC4=C[C@@H](OC(C)=O)CC[C@H]4[C@H]3CC[C@]21C` is “inactive”. Under `CC(=O)OCC(=O)[C@@]1(OC(C)=O)[C@H](C)C[C@H]2[C@@H]3C[C@H](F)C4=CC(=O)C=C[C@@]4(C)[C@]3(F)[C@H](O)C[C@@]21C` stands “inactive”; under `C[C@@]12CC[C@H]3[C@@H](CCC4=CC(=O)CC[C@]43C)[C@H]1CC[C@H]2C(=O)CO`, “inactive”; under `COc1c(O[C@H]2O[C@@H](CO)[C@@H](O)[C@@H](O)[C@@H]2O)cc2c(c1OC)-c1ccc(SC)c(=O)cc1[C@H](NC(C)=O)CC2`, “inactive”. In the case of `Cn1nnnc1SCC1=C(C(=O)O)N2C(=O)[C@@H](NC(=O)[C@@H](O)c3ccccc3)[C@@H]2SC1`, the outcome was inactive.

`N#Cc1cccc(-c2cncnc2-n2ccnc2)c1`: the outcome was inactive. The entry for `CN(C)CCO[C@@H](c1ccc(Cl)cc1)c1ccccn1` is “inactive”. Under `C[C@H](C(=O)O)c1cccc(Oc2ccccc2)c1` stands “inactive”; under `NS(=O)(=O)c1cc2c(cc1Cl)N[C@@H](CC1CCCC1)NS2(=O)=O`, “inactive”. The entry for `Nc1ccn([C@@H]2CC[C@H](CO)O2)c(=O)n1` is “inactive”; for `CC(C)n1c(/C=C\[C@@H](O)C[C@@H](O)CC(=O)O)c(-c2ccc(F)cc2)c2ccccc21` it is “inactive”. Turning to `FC(F)(F)c1ccccc1-c1ccc2ncnc(NC3CCNCC3)c2c1`, the call was inactive. Consider `NC[C@@H]1O[C@H](O[C@H]2[C@H](O)[C@@H](O[C@H]3[C@H](O)[C@H](N)C[C@H](N)[C@H]3O[C@@H]3O[C@H](CO)[C@@H](O)[C@H](O)[C@@H]3N)O[C@H]2CO)[C@@H](N)[C@H](O)[C@@H]1O`, for which the result was inactive. The entry for `C[C@@H]1Cc2ccccc2N1NC(=O)c1ccc(Cl)c(S(N)=O)c1` (stereo not given in full) is “inactive”; for `C[C@@]12CCC(=O)C[C@@H]1CC(=O)[C@H]1[C@H]3CCC[C@]3(C)C(=O)C[C@@H]12` (tested in a mixture with another compound) it is “inactive”; for `c1ccc2c(c1)CCC[C@@H]2C1=NCCN1` it is “inactive”.
